The source of these data is PubChem BioAssay AID1224921 (Broad Institute, 2016).

About 350 (25%) of roughly 1,400 compounds were called active. Roughly 2% stayed inconclusive and do not appear here. A selection follows. Measured potencies and affinities stand elsewhere. Unmarked numbers belong to inactive results. How the calls were made is not given here.

A short description of this test: C. difficile growth inhibition, confirmation, 4-point retest (AID 1224921).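 Further: plate controls were DMSO wells for no effect and levofloxacin 16 µg/mL wells for full effect.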 To be noted: Clostridioides difficile clinical isolate growth, OD600, 24 h, active compounds read low; at 30 µM unless noted.
`COc1cccc(C#Cc2ccc([C@H]3[C@@H](CO)N(C(=O)C4CC4)[C@H]3C#N)cc2)c1`: the max activity is 19.6%.
As for `CO[C@@H]1CN(C)C(=O)c2cc(NC(=O)c3ccccc3)ccc2OC[C@H](C)N(C)C[C@H]1C`, the max activity is 6.89% [at 8 µM].
With `CO[C@@H]1CN(C)C(=O)c2cc(NS(=O)(=O)c3cn(C)cn3)ccc2OC[C@@H](C)N(Cc2cccc(Cl)c2)C[C@H]1C`, the max activity is 31.5%.
Regarding `C[C@H](CO)N1C[C@H](C)[C@@H](CN(C)C(=O)NC2CCCCC2)Oc2c(NC(=O)Nc3cccc4ccccc34)cccc2C1=O`, the max activity is 61.2%.
For the compound `C[C@@H]1CCCCO[C@@H](CN(C)Cc2ccc3c(c2)OCO3)[C@H](C)CN([C@H](C)CO)C(=O)c2cc(NC(=O)Nc3ccc(F)cc3)ccc2O1`, the max activity is 18%.
In the case of `CCCN1C[C@@H](C)[C@H](OC)CN(C)C(=O)c2cc(NC(=O)Nc3cccc(OC)c3)ccc2OC[C@H]1C`, the max activity was -7.34% [at 1.95 µM].
`CCCN1C[C@@H](C)[C@H](OC)CN(C)C(=O)c2ccc(NC(=O)Nc3c(C)noc3C)cc2OC[C@@H]1C`: the max activity was 21.5%.
In the case of `CCCN1C[C@@H](C)[C@H](OC)CN(C)C(=O)c2ccc(NC(=O)CC)cc2OC[C@@H]1C`, the max activity was 3.36%.
For `COc1ccc(NC(=O)Nc2ccc3c(c2)[C@@H]2C[C@@H](CC(=O)NCc4ccccc4F)O[C@H](CO)[C@@H]2O3)cc1`, the max activity is -14.3%.
For `C[C@@H]1CN([C@@H](C)CO)C(=O)c2cccc(NS(=O)(=O)c3ccc(Cl)cc3)c2O[C@@H]1CN(C)Cc1ccc(C(F)(F)F)cc1`, the max activity is 20.4% [at 1.95 µM].
As for `C[C@@H]1CN([C@@H](C)CO)C(=O)c2cc(NC(=O)Nc3ccc(F)cc3)ccc2O[C@@H](C)CCCCO[C@H]1CN(C)Cc1ccc2c(c1)OCO2`, the max activity is 20.9%.
The result for `C[C@@H]1CCCCO[C@@H](CN(C)Cc2ccc3c(c2)OCO3)[C@H](C)CN([C@@H](C)CO)C(=O)c2cc(NC(=O)Nc3ccc4c(c3)OCO4)ccc2O1` reads 14.9%; that for `C[C@H](CO)N1C[C@H](C)[C@@H](CN(C)Cc2ccc3c(c2)OCO3)OCCCC[C@H](C)Oc2ccc(NC(=O)Nc3ccc4c(c3)OCO4)cc2C1=O`, 12.4%; that for `Cc1ccc(S(=O)(=O)Nc2ccc3c(c2)C(=O)N([C@@H](C)CO)C[C@H](C)[C@@H](CN(C)Cc2ccc(Cl)c(Cl)c2)OCCCC[C@@H](C)O3)cc1`, 8.85%.
For the compound `COc1ccc(CN(C)C[C@H]2OCCCC[C@H](C)Oc3ccc(NC(=O)Nc4ccc5c(c4)OCO5)cc3C(=O)N([C@H](C)CO)C[C@H]2C)cc1`, the max activity was 21.6%.
In the case of `COc1ccc(CN(C)C[C@H]2OCCCC[C@@H](C)Oc3ccc(NC(=O)Nc4ccc5c(c4)OCO5)cc3C(=O)N([C@H](C)CO)C[C@H]2C)cc1`, the max activity is 17.6%.
Take `Cc1ccc(S(=O)(=O)Nc2ccc3c(c2)C(=O)N([C@H](C)CO)C[C@@H](C)[C@H](CN(C)Cc2ccc(Cl)c(Cl)c2)OCCCC[C@H](C)O3)cc1`: the max activity was 39% [at 1.95 µM].
As to `CCCN(C)C[C@H]1OCCCC[C@H](C)Oc2ccc(NS(=O)(=O)c3c(C)noc3C)cc2C(=O)N([C@@H](C)CO)C[C@@H]1C`, the max activity was 19% [at 8 µM].
For `C[C@@H]1CN([C@@H](C)CO)C(=O)Cc2cc(NS(C)(=O)=O)ccc2O[C@H]1CN(C)Cc1ccccc1`, the max activity was 38.5% [at 35 µM].
For `N#C[C@H]1[C@@H](c2ccccc2)[C@@H](CO)N1S(=O)(=O)c1ccc(-c2ccccc2)cc1`, the max activity was 40.9%.
With `Cc1ccc(-c2cnc3c(c2)C(=O)N([C@@H](C)CO)C[C@H](C)[C@@H](CN(C)C(=O)c2ccccc2)O3)cc1`, the max activity was -9.22% [at 0.5 µM].
Take `CN(C)CC(=O)N[C@H]1C=C[C@H](CC(=O)NCCN2CCCCC2)O[C@@H]1CO`: the max activity is 12.7% [at 8 µM].
As to `N#C[C@H]1[C@@H](c2ccc(-c3ccccc3)cc2)[C@@H](CO)N1C(=O)Cc1ccncc1`, the max activity was 13.6%.
For the compound `CCC(=O)N[C@@H]1C=C[C@@H](CC(=O)OC)O[C@H]1CO`, the max activity is -12.2% [at 8 µM].
On to `C[C@@H]1CN([C@H](C)CO)S(=O)(=O)c2ccc(C#CCC3CCCC3)cc2O[C@@H]1CN(C)C(=O)c1ccccn1`, for which the max activity was 46.2% [at 8 µM].
As to `C[C@@H]1CN([C@H](C)CO)C(=O)c2cccc(N(C)C)c2O[C@H]1CN(C)Cc1ccc(C(F)(F)F)cc1`, the max activity is 26.1%.
On to `CO[C@H]1CN(C)C(=O)c2ccc(NC(=O)c3ccc(F)cc3)cc2OC[C@@H](C)N(C(=O)CN(C)C)C[C@H]1C`, for which the max activity was -10.6% [at 1.95 µM].
Take `C[C@H](CO)N1C[C@H](C)[C@@H](CN(C)CC2CCCCC2)OCCCC[C@H](C)Oc2ccc(NC(=O)Nc3cccc4ccccc34)cc2C1=O`: the max activity is 21.6%.
`C[C@@H]1CCCCO[C@H](CN(C)CC2CCCCC2)[C@H](C)CN([C@@H](C)CO)C(=O)c2cc(NC(=O)Nc3cccc4ccccc34)ccc2O1`: the max activity was -10.7%.
In the case of `C[C@H]1CCCCO[C@@H](CN(C)CC2CCCCC2)[C@@H](C)CN([C@@H](C)CO)C(=O)c2cc(NC(=O)Nc3cccc4ccccc34)ccc2O1`, the max activity was 27.7% [at 8 µM].
Turning to `C[C@@H]1CCCCO[C@H](CN(C)CC2CCCCC2)[C@@H](C)CN([C@H](C)CO)C(=O)c2cc(NC(=O)Nc3cccc4ccccc34)ccc2O1`, the max activity was 12.9% [at 8 µM].
Regarding `C[C@@H]1CN([C@H](C)CO)S(=O)(=O)c2ccc(C#CCC3CCCC3)cc2O[C@H]1CN(C)C(=O)c1ccccn1`, the max activity is 43.5%.
As to `CO[C@@H]1CN(C)C(=O)c2ccc(NC(C)=O)cc2OC[C@@H](C)N(Cc2cc(F)ccc2F)C[C@H]1C`, the max activity is -9.54% [at 8 µM].
With `Cc1ccc(-c2ccc3c(c2)O[C@@H](CN(C)Cc2cccnc2)[C@@H](C)CN([C@@H](C)CO)S3(=O)=O)cc1`, the max activity was 35.1%.
With `CN(C)C(=O)c1ccc(-c2ccc([C@@H]3[C@@H](CO)N(C(=O)C4CCCCC4)[C@H]3C#N)cc2)cc1`, the max activity is -13.2% [at 0.5 µM].
For `C[C@H](CO)N1C[C@H](C)[C@H](CN(C)C(=O)Nc2ccc(C(F)(F)F)cc2)OCCCC[C@H](C)Oc2ccc(NS(=O)(=O)c3ccc(Cl)cc3)cc2C1=O` the value was 14.5%; for `C[C@H]1CCCCO[C@@H](CN(C)C(=O)Nc2ccc(C(F)(F)F)cc2)[C@@H](C)CN([C@@H](C)CO)C(=O)c2cc(NS(=O)(=O)c3ccc(Cl)cc3)ccc2O1`, 12.1%; for `COc1ccc(NC(=O)Nc2cccc3c2O[C@H](CN(C)C(=O)NC2CCCCC2)[C@@H](C)CN([C@H](C)CO)C3=O)cc1`, -16%.
On to `CO[C@H]1CN(C)C(=O)c2cc(NS(=O)(=O)c3ccc(Cl)cc3)ccc2OC[C@@H](C)N(C(=O)NC(C)C)C[C@@H]1C`, for which the max activity was 11.8%.
For `C[C@H](O)C#Cc1ccc2c(c1)O[C@@H](CN(C)C(=O)c1ccccc1)[C@@H](C)CN([C@@H](C)CO)S2(=O)=O`, the max activity is -12.7%.
Regarding `C[C@H](CO)N1C[C@H](C)[C@@H](CN(C)Cc2ccccn2)Oc2cc(C3=CCCCC3)ccc2S1(=O)=O`, the max activity is 33.3%.
For `C[C@@H]1CN([C@@H](C)CO)C(=O)Cc2cc(N(C)C)ccc2O[C@H]1CN(C)Cc1ccccc1`, the max activity is 9.89%.
The result for `CO[C@@H]1CN(C)C(=O)c2cc(NC(=O)NC(C)C)ccc2OC[C@H](C)N(C)C[C@@H]1C` reads -5.88%; that for `CCS(=O)(=O)Nc1ccc2c(c1)OC[C@H](C)NC[C@@H](C)[C@@H](OC)CN(C)C2=O`, 10.9%.
On to `CN(C)C(=O)c1ccc(-c2ccc([C@@H]3[C@@H](C#N)N(C(=O)C4CC4)[C@H]3CO)cc2)cc1`, for which the max activity is 19.6% [at 1.95 µM].
Regarding `O=C(Nc1cc(F)ccc1F)N[C@H]1CC[C@H](CC(=O)N2CCc3ccccc3C2)O[C@@H]1CO`, the max activity was -10.9% [at 8 µM].
In the case of `C[C@@H]1CN([C@@H](C)CO)C(=O)c2cc(NC(=O)Nc3ccc(C(F)(F)F)cc3)ccc2O[C@@H](C)CCCCO[C@H]1CN(C)C`, the max activity is 31.7% [at 8 µM].
On to `C[C@@H]1CN([C@@H](C)CO)C(=O)c2cc(NC(=O)Nc3ccc(C(F)(F)F)cc3)ccc2O[C@@H](C)CCCCO[C@@H]1CN(C)C`, for which the max activity was 6.76% [at 8 µM].
Regarding `C[C@H](CO)N1C[C@H](C)[C@@H](CN(C)Cc2ccc(C(F)(F)F)cc2)OCCCC[C@H](C)Oc2ccc(NC(=O)CCCN(C)C)cc2C1=O`, the max activity was 16.3%.
Consider `C[C@@H]1CN([C@@H](C)CO)C(=O)c2cc(NC(=O)CCCN(C)C)ccc2O[C@@H](C)CCCCO[C@@H]1CN(C)Cc1ccc(C(F)(F)F)cc1`, for which the max activity is -16.2% [at 1.95 µM].
With `CCCN(C)C[C@H]1OCCCC[C@H](C)Oc2ccc(NC(=O)Nc3cccc4ccccc34)cc2C(=O)N([C@@H](C)CO)C[C@H]1C`, the max activity is 13.8%.
For `C[C@@H]1CN([C@@H](C)CO)C(=O)c2ccccc2-c2ccccc2CO[C@H]1CN(C)C(=O)CCN(C)C` the value was -7.53% [at 0.5 µM]; for `CO[C@H]1O[C@H](CO)[C@@H](OC(=O)Nc2cccc(F)c2)[C@H](OC(=O)Nc2ccc3c(c2)OCO3)[C@H]1OC(=O)Nc1ccc2c(c1)OCO2`, 8.7%; for `C[C@H](CO)N1C[C@H](C)[C@@H](CN(C)CC2CCCCC2)Oc2ccc(NC(=O)Cc3cn(C)c4ccccc34)cc2CC1=O`, 22.1% [at 1.95 µM].
